# An excerpt weighted towards active compounds, which were near 4.4% of everything screened.
# TRHR ag: agonists of human TRH receptor; TRHR cells, calcium flux fluo-8, FDSS agonist mode; activation, % at 2 µM; actives 0.18% (n = 360,000); AID 493084; note: 0% is about no effect
# Target sequence (P34981 whole entry, looked up): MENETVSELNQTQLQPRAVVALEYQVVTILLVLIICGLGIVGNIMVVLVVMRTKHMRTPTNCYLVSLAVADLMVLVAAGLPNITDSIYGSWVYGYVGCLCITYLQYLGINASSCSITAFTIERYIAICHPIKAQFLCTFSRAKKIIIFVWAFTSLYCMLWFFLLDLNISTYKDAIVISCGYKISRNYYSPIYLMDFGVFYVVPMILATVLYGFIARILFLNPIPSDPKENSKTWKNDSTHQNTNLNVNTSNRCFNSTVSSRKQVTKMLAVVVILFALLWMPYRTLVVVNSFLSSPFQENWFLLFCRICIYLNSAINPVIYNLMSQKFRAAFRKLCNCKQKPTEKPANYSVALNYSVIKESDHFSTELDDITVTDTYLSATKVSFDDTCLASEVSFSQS
#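 TRHR-expressing cells loaded with fluo-8 calcium dye; 23 nL library compound pin-transferred, kinetic FDSS fluorescence (Ex 480/Em 530) recorded about 180 s for agonist-induced calcium release, before a 10 nM TRH EC20 addition for potentiator mode.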
# USP1 inh: blocks the human USP1/UAF1 deubiquitinase complex | Potency, µM (top dose mostly 57.1 µM), inactives show top-dose activity change, negative = inhibition, actives largely listed as inhibitors | actives 0.23% (n = 390,000) | recombinant USP1/UAF1, Ub-Rhodamine cleavage fluorescence; active = well fitted inhibition curve with a large enough effect; inconclusive = small, poorly fitted or top-dose-only effect; inactive = no such curve, though single readings can be large or run the other way; note: potency is the fitted concentration of half-maximal effect; % is set by controls: 0 for no effect and ±100 for the full control effect; nearly all actives have a fitted effect of over 60% in size
#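 High-throughput fluorogenic screen: 1nM USP1/UAF1 complex, Ub-Rho substrate 150nM final, 50mM HEPES pH 7.8 with 0.5mM EDTA, 0.1 mg/ml BSA, 1mM TCEP and 0.01% Tween-20.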
# TRHR enhancer: TRH receptor (human) allosteric enhancement | P34981 | enhancement, % at 2 µM | TRHR cells, fluo-8 calcium fluorescence, EC20 TRH enhancement | AID 493056 | actives 0.66% (n = 360,000); in the data active = enhancement above about 30%; note: 0% is about no effect
#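 Enhancer read-out: after compound pinning and an initial kinetic agonist-mode read, an EC20 of TRH (10 nM final) was injected and fluo-8 calcium signal (Ex 480/Em 530) followed at 1 s/cycle for 100 cycles in TRHR-expressing cells.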
# D1 agonist: activates the human D1 dopamine receptor; HEK293 T-REx D1 cells, calcium flux, agonist mode; AID 504660; activation, % at 2 µM; actives 1% (n = 360,000); P21728; note: 0% is about no effect
#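 Agonism was scored from calcium flux recorded over 180 s (1 read/s) after pintool compound addition, following a 10-cycle baseline. Cells were inducible force-coupled HEK293 TREx D1, plated overnight at 30 C and loaded with no-wash calcium dye.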
# D1 PAM: human D1 dopamine receptor positive modulation; potentiation, % at 10 µM; actives 0.036% (n = 360,000); P21728; HEK293 TREx D1 cells, calcium flux, dopamine EC20 potentiation; in the data active = potentiation above about 30%; note: 0% is about no effect
# D1 antagonist: human D1 dopamine receptor antagonism; P21728; HEK293 TREx D1 cells, calcium flux, dopamine EC80; active compounds read low; activity change, negative = inhibition, % at 10 µM; actives 3.2% (n = 360,000); AID 504652; in the data active = activity change below about -30%; note: % is set by controls: 0 for no effect and ±100 for the full control effect
#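 Tetracycline-induced HEK293 T-REx cells with force-coupled D1 receptor were loaded with a no-wash calcium dye. Compound was added after a 10 s baseline and read kinetically for 180 s; EC80 dopamine was then added and calcium flux followed another 180 s.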
# An asterisk follows results filed as active; u = inconclusive; x = no result given. Cut-off read from the data, not from the text of the source, unless noted: active = activation above about 30%; inactive = the rest.
SMILES,TRHR ag,USP1 inh,TRHR enhancer,D1 agonist,D1 PAM,D1 antagonist
NS(=O)(=O)c1ccc(CCNC(=O)CCCNC(=O)c2ccc(Cl)cc2)cc1,0,6%,4,0,1,-33*
COC(=O)CC1Oc2ccc(F)cc2-n2cc(-c3ccc(C)cc3)nc21 (centres undefined),1,-16%,6,0,-4,-2
CC(=O)c1ccc(NC(=O)c2cc(-c3ccc(C)s3)nc3ccccc23)cc1,1,-7%,6,2,-5,-1
O=C(NC12CC3CC(CC(C3)C1)C2)c1ccc([N+](=O)[O-])o1,0,0%,-3,1,-1,-48*
Cc1ccc(C)c(N=Nc2ccc(O)c3ncccc23)c1,0,-4%,7,-1,-8,-71*
CCc1nc(SCc2cc(=O)c3cc(C)ccc3[nH]2)n[nH]1,0,-3%,-1,2,-3,1
CC(C)c1ccc(CN2CCN(C(=O)CSc3nnnn3C3CC3)CC2)cc1,0,-12%,-3,5,-2,-36*
CS(=O)(=O)Nc1nnc(SCC(=O)Nc2cccc([N+](=O)[O-])c2)s1,-1,-18%,1,2,-4,-79*
CC(=O)c1ccc(NC(=O)Nc2ccc(NS(=O)(=O)c3ccc(C)cc3)cc2)cc1,0,-13%,3,1,-1,6
Cc1cccc(-c2noc(CN(C(C)C)S(=O)(=O)c3ccc(Br)cc3)n2)c1,4,-12%,-11,34*,6,-15
O=C(COc1ccc2c(-c3ccccc3)cc(=O)oc2c1)Nc1cccnc1,1,-15%,-2,20,-10,-33*
CS(=O)(=O)N(CC(=O)NCc1ccccc1)C1CCCCC1,0,-7%,-24,-1,-14,-61*
COc1ccc(CCNC(=O)c2ccccc2NC(=O)CN2CCN(c3ccccc3O)CC2)cc1,0,-24%,9,-1,-5,4
Cc1cc(OCc2cc(C(=O)N(C)C3CCOC3)no2)cc(C)c1Cl (centres undefined),0,-12%,-4,12,-4,-47*
COc1cccc(CNS(=O)(=O)c2cc3c(cc2C)NC(=O)CO3)c1,0,-19%,3,6,-10,-32*
Cn1c(=N)n(CC(=O)c2ccc(Br)s2)c2ccccc21,0,-10%,2,5,2,2
Cc1nc2c(c(=O)c3ccccc3n2C)c(=O)n1C1CCCCCC1,33*,4%,-6,154*,0,9
COc1ccc(CNc2nc(-c3ccco3)nn2S(=O)(=O)c2ccc(Cl)cc2)cc1OC,-1,-16%,-12,5,-2,2
COc1ccc(-c2nc3n(n2)C(c2ccccc2OC)C(C(=O)Nc2cccnc2)=C(C)N3)cc1 (centres undefined),-1,-8%,4,0,-2,-7
CCOC(=O)N1CCC(NC(=O)c2ccc3c(c2)N(Cc2ccccc2C)C(=O)c2ccccc2S3=O)CC1 (centres undefined),0,-11%,6,3,-1,-15
O=C(Cc1ccccc1)NNc1ccc2ccccc2c1,-2,-9%,-2,1,10,-49*
COC(=O)c1[nH]c2cc(OC)ccc2c1NC(=O)CCN1CCN(Cc2ccc3c(c2)OCO3)CC1,-1,-12%,-2,0,13,-86*
COc1ccc(CNC2CCSc3ccccc32)cc1OC (centres undefined),0,-7%,-26,2,-3,-32*
CCOc1ccc2c(c1)C(=NNC(=O)c1ccncc1)c1cc(OCC)ccc1-2,0,-11%,35*,0,3,6
CCSC1=NSC2=NC(=O)/C(=C\c3coc4ccccc4c3=O)C(=N)N12,179*,22µM*,52*,325*,4,-43*
SMILES,TRHR ag,USP1 inh,TRHR enhancer,D1 agonist,D1 PAM,D1 antagonist
COc1ccccc1Nc1nc(N)nc(CN2CCN(Cc3ccccc3)CC2)n1,0,-11%,-6,0,-5,-37*
O=C(CCc1nc2ccccc2c(=O)[nH]1)OCc1ccc(-c2ccccc2)cc1,0,-17%,12,3,-3,-39*
Cc1cccc(CNS(=O)(=O)c2ccc(-c3coc(C)n3)cc2)c1,0,-15%,-2,2,-5,-16
CC1Cc2cc(S(=O)(=O)NCc3ccccc3)ccc2N1C(=O)C1CC1 (centres undefined),-1,-13%,-7,12,-5,-25
COC(=O)c1ccccc1NC(=O)c1ccc(F)cc1F,1,x,0,12,-7,2
Cc1ccc(C)c(NC(=O)c2nc(S(=O)(=O)Cc3ccc(F)cc3)ncc2Cl)c1,0,-17%,-12,0,-2,-37*
CCc1c(C)c2ccc3c(c2oc1=O)CN(Cc1ccccc1)CO3,0,-21%,14,11,-2,-8
O=C(CN1CCCCC1)N1CCc2ccccc21,0,-16%,-2,2,-8,-2
CC(=O)N1CCCc2cc(S(=O)(=O)NCc3ccc(C)cc3)ccc21,-1,-21%,6,11,-14,-37*
COc1ccc(CCNCc2c(OC)ccc3ccccc23)cc1OC,0,-14%,4,38*,-1,-28
CCOC(=O)C1CCN(S(=O)(=O)c2c(Cl)ccc3nonc23)CC1,3,x,4,4,-8,-35*
CCOc1ccccc1NC(=O)CN1C(=O)C2(SCC(=O)N2c2cccc(F)c2)c2ccccc21 (centres undefined),1,-24%,-11,5,5,5
COc1cccc(C(=O)Nc2ccc3nc(SCC(=O)N4CCc5ccccc54)sc3c2)c1,1,-15%,-3,8,-2,-38*
COc1cccc(NC(=O)c2sc3nc(C)c(C(=O)Nc4ccc(Cl)cc4)c(-c4ccc(Br)cc4)c3c2N)c1,0,u,-1,-1,2,-1
O=C1c2ccccc2C(=O)N1C1CCCCC1,1,-11%,5,4,-6,-26
CCc1nn(CC(=O)NCCc2ccc(OC)cc2OC)c(=O)c2cc3sccc3n12,0,-6%,-6,0,-4,-1
CN1CCN(c2ccc(NC(=S)NC(=O)c3cccc4c(Br)cccc34)cc2)CC1,0,-19%,-6,3,-9,-37*
O=C(N/N=C/C1CC=CCC1)c1ccc(Cl)cc1O (centres undefined),2,-6%,-3,23,-16,-37*
Cc1nnsc1C(=O)Nc1ccc(S(=O)(=O)N2CCC(C)CC2)cc1,1,-19%,-4,21,-9,-48*
Cc1ccc(NC(=O)C(=O)NCCc2sc(-c3ccc(Cl)cc3)nc2C)cc1C,0,2%,7,2,-1,22
